In the library only some 3.8% were active in any assay of this set; here they are far more common.
TIM10 inh: TIM10 yeast growth inhibition; S. cerevisiae TIM10 strain growth, BacTiter-Glo luminescence, 24 h; inhibition, % at 10 µM; 330,000 compounds, 1.4% hits; AID 463195;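 active = inhibition of 40% or more at the single tested concentration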;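 note: wild-type TIM10 isogenic control strain grown at permissive 25 °C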
PfHsp90 yeast 2: inhibits growth of yeast expressing Plasmodium falciparum Hsp90; inhibition, % at 9.4 µM; S. cerevisiae expressing PfHsp90, BacTiter-Glo ATP, 48 h; yeast lacking PDR1 and PDR3 efflux regulators; 310,000 compounds, 0.32% hits; AID 504621;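 active = every replicate shows inhibition above about 80%, whatever the replicate mean, limit read from the data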
tim23-1 inh: growth inhibitors of tim23-1 mutant yeast; S. cerevisiae tim23-1 growth, BacTiter-Glo luminescence, 24 h; 330,000 compounds, 1.3% hits; inhibition, % at 20 µM;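 active = growth inhibition of the mutant yeast at or above 50%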;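 note: temperature-sensitive mutant grown at 25 °C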
tim10-1 inh: growth inhibitors of tim10-1 mutant yeast | S. cerevisiae tim10-1 ts strain growth, BacTiter-Glo, 24 h | inhibition, % at 20 µM | 330,000 compounds, 2.2% hits | AID 463190;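 active = inhibition of at least 40%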;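 note: mutant grown at 25 °C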
Beta2AR agonist: agonists of human beta-2 adrenergic receptor inducing internalization; Am2.2-beta2AR cells, FAP receptor internalization, flow cytometry; response, % (test concentration not listed); AID 504454; 340,000 compounds, 0.43% hits; P07550;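 active = response above a set limit, near 3 SD of response in nonfluorescent compounds, cut at about 42% in these data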
Target sequence (P07550 whole entry, looked up): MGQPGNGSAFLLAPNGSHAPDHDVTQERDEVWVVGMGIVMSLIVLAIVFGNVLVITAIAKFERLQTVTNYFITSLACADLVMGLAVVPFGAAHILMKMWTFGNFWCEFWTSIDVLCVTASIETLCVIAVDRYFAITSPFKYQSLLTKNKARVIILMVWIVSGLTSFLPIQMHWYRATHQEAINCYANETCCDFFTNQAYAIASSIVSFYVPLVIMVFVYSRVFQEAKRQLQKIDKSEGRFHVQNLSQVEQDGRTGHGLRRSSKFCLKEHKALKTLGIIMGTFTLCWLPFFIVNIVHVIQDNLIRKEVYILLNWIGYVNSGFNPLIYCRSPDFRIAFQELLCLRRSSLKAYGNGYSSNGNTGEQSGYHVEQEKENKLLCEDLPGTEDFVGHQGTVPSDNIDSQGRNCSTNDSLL
tim10-1 confirm: tim10-1 yeast growth inhibition, confirmed | AID 463213 | shares compounds with tim10-1 inh | inhibition, % at 20 µM | S. cerevisiae tim10-1 ts strain growth, BacTiter-Glo, 24 h | 7,400 compounds, 56% hits;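 active = inhibition of yeast growth at or above a set limit in either of two repeat tests at 20 µM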;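 note: tim10-1 mutant grown at permissive 25 °C to find synthetic lethal compounds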
Each line names hits and unclear results; the compound was inactive in the other large screens (follow-up assays come after a bar, where shown).

CC1CN(Cc2ccco2)C(=S)NC1=O (stereo not given)	none (no result: TIM10 inh, PfHsp90 yeast 2, tim23-1 inh, tim10-1 inh)
Oc1c(C(Nc2nc3ccccc3s2)c2ccco2)ccc2cccnc12 (stereo not given)	PfHsp90 yeast 2 131.0, tim10-1 inh 43.1 | tim10-1 confirm inactive
COC(=O)c1ccccc1NC(=O)COC(=O)CO/N=C(\C)c1ccc2c(c1)OCO2	none
Cc1nc2ccccc2c2oc(C(=O)N3CCC(C)CC3)cc12	tim10-1 inh 46.2 | tim10-1 confirm inactive
c1ccc2c(c1)ccc1nnc(SCc3ccc4c(c3)OCCO4)n12	tim10-1 inh 45 | tim10-1 confirm 29
CCOc1ccccc1NC(=S)N1CCN(c2cccc(OC)c2)CC1	none
CC1CCCCN1C(=O)/C(=C\c1ccccc1)c1ccccc1 (stereo not given)	tim10-1 inh 41.9 | tim10-1 confirm 31.2
COc1ccc2nc3cc(Cl)ccc3c(Nc3cc(C(C)C)c(O)cc3C)c2c1	tim10-1 inh 46.7 | tim10-1 confirm 36.6
CC(C)C[C@H]1CNC(=S)N1CC1CCCN1C[C@H](CC(C)C)N1C[C@H](CC(C)C)N(CCc2ccccc2)C1=S (stereo not given in full)	none (no result: TIM10 inh, tim23-1 inh, tim10-1 inh)
CCOc1ccc(N2C(=O)CC(N(C)Cc3ccccc3)C2=O)cc1 (stereo not given)	none
Cc1sc2ncnc(Sc3nnnn3-c3ccccc3)c2c1C	none
CCCCCCC(=O)N(O)C1CC(=O)N(c2ccc(C)cc2)C1=O (stereo not given)	PfHsp90 yeast 2 106, tim10-1 inh 71 | tim10-1 confirm 44
O=C(N/C(=C\c1cccc(Br)c1)C(=O)N1CCCCC1)c1ccco1	none
COc1cccc(CNc2nc3nc(C)c(Cl)c(C)n3n2)c1	tim10-1 inh 48 | tim10-1 confirm 29
CCOC(=O)c1cnc2c(OC)cccc2c1Nc1ccc2c(c1)OCCO2	tim10-1 inh 44.3 | tim10-1 confirm 32.2
Cc1ccc(/C=C/C(=O)N2CCN(S(=O)(=O)c3ccc(C)c(C)c3)CC2)o1	none
CC(C)(C)c1ccc2c(c1)N(CC(=O)N1CCCC1)C(=O)CO2	none
O=C(c1ccc(S(=O)(=O)Cc2cc(F)ccc2F)c([N+](=O)[O-])c1)N1CCCCC1	tim10-1 inh 44 | tim10-1 confirm 29
Clc1nssc1=Nc1ccccc1	none (no result: TIM10 inh, PfHsp90 yeast 2, tim23-1 inh, tim10-1 inh)
N#C/C(=N\Nc1cccc(Cl)c1)C(=O)c1ccccc1	tim10-1 inh 42 | tim10-1 confirm inactive
COc1ccc2[nH]c3c(c2c1)CCN1C(=O)C(CC(=O)NC/C=C(\C)CCC=C(C)C)C[C@H](C(=O)N(C(C)C)C(C)C)[C@@]31C (stereo not given in full)	none
Cc1ccc(NC(=O)COC(=O)C2CC(=O)N(Cc3ccccc3)C2)cc1S(=O)(=O)N(C)C (stereo not given)	none
COc1ccc(CC(=O)OC(C)C(=O)NC2CCCCC2C)cc1 (stereo not given)	none (no result: PfHsp90 yeast 2)
CC(=O)N(C)c1cccc(-c2ccc3nnc(C)n3n2)c1	none
COCc1n[nH]c(=S)n1-c1ccccc1	none
S=c1nc(Cc2ccccc2)[nH]c2ccccc12	tim10-1 inh 43 | tim10-1 confirm inactive
CCC(C)(C)c1ccc(OCCCC[n+]2ccccc2)c(C(C)(C)CC)c1	tim10-1 inh 46 | tim10-1 confirm 37
FC(F)(F)c1ccc(N2CCN(c3cc(-c4ccccc4)nc4ncnn34)CC2)nc1	tim10-1 inh 45.3 | tim10-1 confirm inactive
COc1ccc(/C=N/Nc2ncnc3sc4c(c23)CCCC4)cc1OC	tim10-1 inh 41 | tim10-1 confirm inactive
COc1cc(/C=C(\C(=O)O)c2ccc(S(=O)(=O)N3CCCC3)s2)ccc1OCCC(C)C	none (no result: TIM10 inh, PfHsp90 yeast 2, tim23-1 inh, tim10-1 inh)
CCCOc1cccc(-c2cc(C(=O)NNC(=S)NCC)c3ccccc3n2)c1	tim10-1 inh 54.3 | tim10-1 confirm 50.5
Cc1noc(NS(=O)(=O)c2ccc(NC(=O)c3cc(F)c(F)c(F)c3F)cc2)c1C	none (no result: PfHsp90 yeast 2)
O=C(/C=C/c1ccccc1)N(c1ccccn1)C1CCCCC1	tim10-1 inh 43 | tim10-1 confirm inactive
Cc1nn(Cc2ccc(Cl)c(Cl)c2)c(C)c1NC(=O)c1sc2ccccc2c1Cl	tim10-1 inh 40.5 | tim10-1 confirm 40.6
COc1ccccc1N1CCN(C(=O)c2cc(-c3ccc(F)cc3)[nH]c2C)CC1	tim10-1 inh 43 | tim10-1 confirm 41
CN(C)c1cccc(F)c1C(=O)NC(=O)Nc1ccc(Cl)cc1	none (no result: TIM10 inh, tim23-1 inh, tim10-1 inh)
COC(=O)c1c(NC(=O)C(=O)N2CCOCC2)sc2c1CCCC2	tim10-1 inh 52.0 | tim10-1 confirm inactive
O=C(c1cccc(COc2ccc(Cl)cc2Cl)c1)N1CCN(c2ccccn2)CC1	tim10-1 inh 42 | tim10-1 confirm inactive
O=C(NCCCSc1ccccc1)c1cc(Br)ccc1O	PfHsp90 yeast 2 94, tim10-1 inh 46 | tim10-1 confirm inactive
CCCCNC(=S)N/N=C1\C(=O)c2cccc3cccc1c23	none (no result: PfHsp90 yeast 2)
CCN1C[C@@H]2[C@@H]3C(=O)N(C)C(=O)[C@@H]3[C@](CC)(C1=O)N2C(=O)c1ccc(C(C)(C)C)cc1	none
CCOC(=O)c1oc2ccc(CNC3CCCCC3)c(Cl)c2c1C	tim10-1 inh 41.4 | tim10-1 confirm inactive
Cc1ccc(CNC(=O)c2ccc(Cn3nc(C)c(Cl)c3C)o2)cc1	PfHsp90 yeast 2 108.7, tim10-1 inh 54.8 | tim10-1 confirm 53.9
Cc1cc(C(=O)NC2CCCCCCC2)ccc1[N+](=O)[O-]	none
CC(C)N(C(=O)N1CCN(c2ccnc3cc(Cl)ccc23)CC1)C(C)C	tim10-1 inh 40 | tim10-1 confirm 29
CC(OC(=O)c1ccccc1NCCO)C(=O)NC1CCCCC1C (stereo not given)	none
N/C(=N\OC(=O)c1cccc2ccccc12)c1cccnc1	tim10-1 inh 61.7 | tim10-1 confirm 65.3
CN1CC(=O)N(CC(=O)Nc2cccc3ccccc23)C1=O	none
Cn1c(/C=C/c2ccccc2)nc2ccccc2c1=O	none
COCCCNC(=O)/C(C#N)=C/c1ccc(F)cc1	tim10-1 inh 42.2 | tim10-1 confirm inactive
NNC(=O)c1cccc(COc2ccccc2Br)c1	tim10-1 inh 41.2 | tim10-1 confirm inactive
Nc1c2ccccc2nc2ccccc12	none
CC(NC(=O)C12CC3CC(CC(C3)C1)C2)c1ccc2c(c1)OCCO2 (stereo not given)	tim10-1 inh 45.1 (no result: PfHsp90 yeast 2) | tim10-1 confirm inactive
CCN(C[C@H]1N[C@@](C)(C(=O)OC)[C@H]2C(=O)N(Cc3ccccc3)C(=O)[C@@H]12)C(=O)c1ccc(C)cc1	none
CC(C)Oc1cccc(-c2nnc(SCC(=O)Nc3ccc4c(c3)OCCO4)n2N)c1	none (no result: PfHsp90 yeast 2)
CCOC(=O)c1sc(=S)n(Cc2ccccc2)c1N	tim10-1 inh 42 | tim10-1 confirm 40
O=C1C(NS(=O)(=O)c2ccc(Br)cc2)=C(N2CCCCC2)C(=O)c2ccccc21	tim10-1 inh 50 | tim10-1 confirm inactive
O=C(Cc1ccccc1[N+](=O)[O-])OCc1cccc([N+](=O)[O-])c1	none (no result: PfHsp90 yeast 2, Beta2AR agonist)
CCOc1ccc(NC(=O)c2ccc3c(c2)C(=O)N(Cc2ccncc2)C3=O)cc1	none (no result: PfHsp90 yeast 2)
Cc1ccc(NC(=O)CCS(=O)(=O)c2cccc3nonc23)cc1	none
CC(=O)NNC(=S)NC(=O)c1ccccc1	none
Cc1ccc(NC(=O)CSc2ccc3c(c2)OCCO3)nc1	none (no result: PfHsp90 yeast 2)
OCCN1CCN(CC/C=C2/c3ccccc3Sc3ccc(Cl)cc32)CC1	tim10-1 inh 44 | tim10-1 confirm inactive
Cc1cc(O)c(C(C)C)cc1NC(=O)Nc1ccc([N+](=O)[O-])cc1	none (no result: TIM10 inh, tim23-1 inh, tim10-1 inh)

Bioassay records deposited in PubChem by several laboratories.
